# High-throughput results: PubChem BioAssay, National Center for Advancing Translational Sciences (NCATS)
# The list is not random: actives were taken first. Their share in the collection is about 10%.
# G9a inh: inhibitors of human histone lysine methyltransferase G9a. Q96KQ7. G9a H3K9 monomethylation, AlphaScreen, 2 h. Potency, µM (highest dose often 102 µM), for inactives: at the highest dose activity, negative = inhibition, actives largely listed as inhibitors. actives 8.8% (n = 350,000); also: potency is read from the fitted curve at half-maximal effect; % is scaled to controls: 0 for no effect and ±100 for the full control effect; nearly all actives have a fitted effect of over 75% in size
#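 Enzyme 20 nM + cpd, 15 min RT; add b-H3K9 pep 500 nM / SAM 20 uM; 2 h RT; anti-H3K9me1 Ab 0.5 ug/mL + SA donor / anti-rabbit acceptor beads 20 ug/mL each, 10 min; AlphaScreen read.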
# BAZ2B inh: inhibitors of human BAZ2B bromodomain | Q9UIF8 | AlphaScreen BAZ2B-H3K14Ac peptide displacement | Potency, µM (doses to about 114 µM), for inactives: at the highest dose activity change, negative = inhibition, hits mostly inhibitors | actives 4.4% (n = 360,000); also: potency is read from the fitted curve at half-maximal effect; % is scaled to controls: 0 for no effect and ±100 for the full control effect; nearly all actives have a fitted effect of over 60% in size
#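 In this displacement format the biotinylated H3(5-23) peptide acetylated at Lys14 serves as ligand at 50 nM, with BAZ2B at 50 nM in PBS pH 7.4 containing 0.01% Tween-20. Donor and acceptor beads are 10 ug/mL final.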
# Six1-Eya2 blk: blocks human Six1 binding to Eya2; Q15475+O00167; AlphaScreen GST-Six1/His-Eya2 binding, biochemical; stronger effect = lower value; activity change, % (test concentration not listed); actives 0.56% (n = 360,000); AID 651725; in the data active = activity change below about -65%; inconclusive = mostly about -30% to -63%; also: % is scaled to controls: 0 for no effect and ±100 for the full control effect
#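 Compounds are tested against tagged Six1 and Eya2 proteins bridged by glutathione donor and nickel acceptor beads; after a one-hour incubation at 37 °C without light, AlphaScreen emission is recorded.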
# CtBP-E1A inh: CtBP/E1A binding inhibition | actives 0.49% (n = 340,000) | activity change, % (no concentration beside the values) | AID 651724 | AlphaScreen GST-E1A/His-CtBP binding, 1536-well; stronger effect = lower value; in the data active = activity change below about -65%; inconclusive = mostly about -30% to -63%; also: % is scaled to controls: 0 for no effect and ±100 for the full control effect
#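 Homogeneous bead-based format: GST-tagged E1A captured on glutathione donor beads, His-tagged CtBP on nickel acceptor beads; compounds precede bead addition by 2 h at 37 °C.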
# JMJD2A Tudor: JMJD2A Tudor domain (human) inhibition; O75164; AlphaScreen JMJD2A-Tudor / H3K4me3 peptide binding; AID 504339; actives 4.4% (n = 390,000); Potency, µM (highest dose often 114 µM), for inactives: top-dose activity change, negative = inhibition, hits mostly inhibitors; also: potency is read from the fitted curve at half-maximal effect; % is scaled to controls: 0 for no effect and ±100 for the full control effect; nearly all actives have a fitted effect of over 50% in size
# HP1b binding inh: inhibitors of HP1-beta chromodomain binding to methylated histone tails; P83916; Potency, µM (top dose mostly 114 µM), for inactives: top-dose activity change, negative = inhibition, hits mostly inhibitors; actives 0.56% (n = 390,000); AID 540317; AlphaScreen HP1-beta / biotin-H3K9me3 peptide binding; also: potency is read from the fitted curve at half-maximal effect; nearly all actives have a fitted effect of over 70% in size
#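 Compound inhibition of the preformed complex between 50 nM HP1-beta and 50 nM biotinylated H3K9me3 peptide was read by AlphaScreen. Buffer was PBS pH 7.4 with 0.01% Tween-20. Incubations ran 30 min at room temperature, with 10 ug/mL donor/acceptor beads.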
# Starred values were filed as active, the others as inactive; u = inconclusive; x = no result shown; [ ] = dose if it differs, or a comment. Unless noted, calls follow the shape of the dose curve; as a rule, active = well fitted inhibition curve with a large enough effect; inconclusive = small, poorly fitted or top-dose-only effect; inactive = no such curve, though single readings can be large or run the other way.
SMILES,G9a inh,BAZ2B inh,Six1-Eya2 blk,CtBP-E1A inh,JMJD2A Tudor,HP1b binding inh
Cc1ccc(NC(=O)N2CCCc3ccccc32)cc1,6.2%,7.6%,6.6,-0.5,-29.1%,-21.3%
CC(=O)Nc1nc2c(s1)CCc1ccccc1-2,-0.5%[59 µM],-29.8%,-5.7,x,-27.3%,4.7%[57 µM]
Oc1ccc(-c2nc3ccccc3s2)c(O)c1,13.6%,15.4%,-2.7,9.1,12.7%,83.9%
CC(=O)NC1C(c2nc3ccccc3s2)=C(c2ccccc2)C(=O)N1c1ccc(C)cc1 (stereo not drawn),50.1µM*,-37.5%,-5.5,-11.4,u,u
CCOC(=O)c1[nH]c(C)c(CCC(=O)O)c1C,11.3%[12.7 µM],-1.4%,-4.8,-2.7,-15.6%,8.5%
O=C1C(=O)N(CCN2CCOCC2)C(c2ccc([N+](=O)[O-])cc2)/C1=C(/O)c1ccc2c(c1)OCO2 (stereo not drawn),x,-10.9%,18.8,-10.6,25.1µM*,21.3%
CCOc1ccccc1/C=N/NC(=O)CSc1n[nH]c(=O)[nH]c1=O,-14.4%,-7.5%,-5.2,x,-23.1%,17.4%
CCC(C(=O)NCc1ccccc1)n1ncn2c(cc3occc32)c1=O (stereo not drawn),u,-0.6%,x,x,0.0%,32.5%
O=C(COCc1cc(-c2ccc3c(c2)OCO3)on1)Nc1cc(C(F)(F)F)ccc1Cl,32.6%[59 µM],11.1%,x,x,9.6%,41.2%
COc1ccc(C(=S)N2CCOCC2)cc1OC(=O)c1ccc(C)cc1,44.7µM*,u,-12.3,-18.7,u,-20.5%
COc1ccc(C(=O)c2oc3ccccc3c2NC(=O)c2cc(=O)c3ccc(C)cc3o2)cc1Cl,-6.3%[59 µM],u,x,x,-17.4%,25.3%
CCc1ccc(CNC(=O)CCN2C(=O)COc3ccccc32)cc1,-2.7%[59 µM],1.9%,x,x,-15.0%,-0.1%
CCCCn1c(=O)[nH]c2nc3cc(N)ccc3nc2c1=O,3.55µM*,u,u,-19.8,-25.1%,6.9%
O=C(NCCc1c[nH]c2ccccc12)/C(=C/c1ccco1)NC(=O)c1ccco1,-2.4%,-24.6%,15.3,5.0,-16.2%,-9.6%
Cc1cccc(-n2c(CCn3nc(C)c([N+](=O)[O-])c3C)n[nH]c2=S)c1,0.447µM*,-1.8%,-0.3,0.0,20µM*,23.9%
CCCCCC1NC(=O)NC1CCCCCC(=O)O (stereo not drawn),0.5%[12.7 µM],0.6%,2.5,6.7,-10.0%,40.5%
NS(=O)(=O)c1ccc(NNC(=O)c2ccc(F)cc2F)cc1,11.2µM*,-0.5%,2.9,-0.7,-10.4%,42.5%
CCOc1ccc(NCc2cccn2-c2nnc(N3CCC(C(=O)NCCCN4CC(C)CC(C)C4)CC3)s2)cc1 (stereo not drawn),44.7µM*,u,-12.4,u,39.8µM*,u
CCS(=O)(=O)c1ncc(Cl)c(C(=O)N2CCN(c3ccc(OC)cc3)CC2)n1,u,-16.2%,x,x,-17.0%,7.6%
O=C(N/N=C/C=C/c1ccc([N+](=O)[O-])cc1)c1cccs1,39.8µM*,50.1µM*,-3.0,0.1,-29.7%,25.1%
Cc1cc([N+](=O)[O-])cc(/C=N/n2c(C)nc3ccccc3c2=O)c1O,-36.6%,79.4µM*,u,-85.9*,u,32.6%
Cc1nc2ccccc2c(=O)n1NC(=O)c1ccc([N+](=O)[O-])cc1,-50.4%,x,-3.8,6.1,8.91µM*,-2.3%
CC(C)c1onc(C(=O)NCCc2ccccc2)c1[N+](=O)[O-],50.1µM*,4.4%,9.4,1.3,-16.0%,21.2%
Cc1ccc(OCC(=O)Nc2cc(NC(=O)COc3ccc(C)cc3)cc(C(=O)O)c2)cc1,u,-2.2%,-6.2,-0.5,-5.6%,15.4%
Cc1ccccc1NC(=O)C1c2cccc[n+]2CC(=O)N1c1c(C)cccc1C (stereo not drawn),5.62µM*,44.7µM*,-6.8,-6.3,50.1µM*,u
SMILES,G9a inh,BAZ2B inh,Six1-Eya2 blk,CtBP-E1A inh,JMJD2A Tudor,HP1b binding inh
CCOC(=O)C1CCC(CN(Cc2c(Cl)cccc2Cl)S(=O)(=O)c2ccc(Cl)cc2)CC1 (stereo not drawn),15.5%[59 µM],5.4%,x,x,-9.2%,11.6%
CCOc1ccc(S(=O)(=O)NN=C2CCN(C(C)=O)CC2)cc1,50.1µM*,1.5%,7.5,6.2,-11.6%,37.2%
COc1ccc(/C=N/N=C2/NC(=O)C(CC(=O)O)S2)cc1OCc1ccc(Cl)cc1Cl (stereo not drawn),79.4µM*,50.1µM*,-14.9,1.5,u,-16.6%
COc1cc2c(cc1OC)CN(C(=O)CSc1nnc3scc(-c4ccccc4)n13)CC2,14.1µM*,-24.4%,2.2,-3.2,-16.2%,50.8%
CN(CCCC(=O)Nc1ccc(OC(F)F)cc1)S(=O)(=O)c1ccc(F)cc1,44.7µM*,-6.8%,15.6,-5.1,0.7%,21.9%
COc1ccccc1N1CCN(/N=C/c2cc(OC)c(O)c(OC)c2)CC1,12.6µM*,u,-16.4,2.3,89.1µM*,-41.4%
O=C(CN1CCCC1)Nc1ccc(Br)cc1,4.47µM*,50.1µM*,5.7,x,12.6µM*,u
Cc1ccc(S(=O)(=O)NCCc2cn3c(C)csc3n2)cc1,-0.8%[59 µM],6.0%,x,x,-0.3%,24.0%[57 µM]
COc1ccc(-c2csc(NNC3=NCCCCC3)n2)cc1,10µM*,u,0.2,x,u,u
COC(=O)c1c(NC(=O)c2cccc(N3C(=O)CCC3=O)c2)sc2c1CCN(C(C)=O)C2,79.4µM*,-27.0%,-12.4,-13.8,-34.0%,0.8%
CC1CCN(S(=O)(=O)c2ccc3c(c2)N(CC(=O)NCCN(C)C)C(=O)CO3)CC1,-3.3%[59 µM],1.9%,x,x,1.7%,36.9%
CN(C)CCCN(C(=O)c1ccc2ccccc2c1)c1nc2cc3c(cc2s1)OCO3,u,u,u,u,u,4.2%
Oc1c(CN2CCc3ccccc3C2)cc(Cl)c2cccnc12,44.7µM*,8.91µM*,-92.9*,-89.0*,25.1µM*,25.6%
CCc1cccc(C)c1NS(=O)(=O)c1cc2[nH]c(=O)c(=O)[nH]c2cc1C,-4.0%[59 µM],5.2%,x,x,-2.3%,32.1%
Cc1ccc(-c2cc(N)n(-c3ccccc3)n2)cc1,u,-0.6%[57.1 µM],-1.6,-0.3,-12.1%,-12.6%
CC1(C)CC(Nc2ccc(Nc3ccccc3)cc2)CC(C)(C)N1,u,35.5µM*,u,x,44.7µM*,u
CCc1ccc2nc(Nc3nc(COC)cc(=O)[nH]3)nc(C)c2c1,23.7%[59 µM],0.2%,-3.0,-6.1,-21.5%,2.9%
CCOC(=O)N1CCc2c(sc(NCc3sccc3C)c2C(=O)Nc2ccccc2OCC)C1,8.91µM*,-22.8%,x,x,u,7.2%
